PubChem BioAssay AID1159580 (chemical genetic matrix, 2015)
About 2,000 (36%) of roughly 5,500 compounds were called active. About 18% were inconclusive and are not listed. Cut-off read from the data, not from the text of the source: active = normalized growth mostly below about 0.91 (no sharp cut-off); inconclusive = no clear call, values can overlap the other calls; inactive = mostly above about 0.92. The list shows a part of the results.

Test: chemical genetic growth profiling, strain panel (AID 1159580);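 note: tested at 20 µM; growth read once vehicle control cultures reached saturation at 30 °C; 1 = growth at the plate median or of vehicle wells; lower values mean less growth of the strain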
Details: growth OD

Measured: normalized growth

O=c1oc2cc(O)ccc2s1
active: S. cerevisiae deletion strains, locus YKR001C, strain vps1, active compounds read low 0.894 | S. cerevisiae deletion strains, locus YML032C, strain rad52, active compounds read low 0.858 | S. cerevisiae deletion strains, locus YMR125W, strain sto1, active compounds read low 1.12 [resistant] | S. cerevisiae deletion strains, strain wtn01, active compounds read low 0.876
inactive: S. cerevisiae deletion strains, locus YJR043C, strain POL32, active compounds read low 0.962 | S. cerevisiae deletion strains, locus YJR075W, strain HOC1, active compounds read low 0.958 | S. cerevisiae deletion strains, locus YKL009W, strain mrt4, active compounds read low 0.952 | S. cerevisiae deletion strains, locus YKL068W, active compounds read low 0.995 | S. cerevisiae deletion strains, locus YKL085W, strain MDH1 (second series), active compounds read low 0.975 | S. cerevisiae deletion strains, locus YKL085W, strain MDH1, active compounds read low 0.975 | S. cerevisiae deletion strains, locus YKL160W, strain elf1, active compounds read low 0.99 | S. cerevisiae deletion strains, locus YKL190W, strain CNB1, active compounds read low 1 | S. cerevisiae deletion strains, locus YKR026C, strain gcn3, active compounds read low 1.01 | S. cerevisiae deletion strains, locus YKR091W, strain srl3, active compounds read low 1.01 | S. cerevisiae deletion strains, locus YLL001W, strain dnm1, active compounds read low 0.974 | S. cerevisiae deletion strains, locus YLL026W, active compounds read low 0.99 | S. cerevisiae deletion strains, locus YLL041C, strain sdh2, active compounds read low 1.02 | S. cerevisiae deletion strains, locus YLR027C, strain aat2, active compounds read low 0.983 | S. cerevisiae deletion strains, locus YLR039C, strain RIC1, active compounds read low 0.909 | S. cerevisiae deletion strains, locus YLR058C, strain SHM2, active compounds read low 0.983 | S. cerevisiae deletion strains, locus YLR102C, strain apc9, active compounds read low 0.963 | S. cerevisiae deletion strains, locus YLR221C, strain rsa3, active compounds read low 0.971 | S. cerevisiae deletion strains, locus YLR258W, strain gsy2, active compounds read low 1 | S. cerevisiae deletion strains, locus YLR262C, strain YPT6 (second series), active compounds read low 0.965 | S. cerevisiae deletion strains, locus YLR262C, strain YPT6, active compounds read low 0.981 | S. cerevisiae deletion strains, locus YLR268W, strain sec22, active compounds read low 0.903 | S. cerevisiae deletion strains, locus YLR320W, strain mms22, active compounds read low 0.962 | S. cerevisiae deletion strains, locus YLR330W, strain CHS5, active compounds read low 0.982 | S. cerevisiae deletion strains, locus YLR342W, strain FKS1 (second series), active compounds read low 0.956 | S. cerevisiae deletion strains, locus YLR342W, strain FKS1, active compounds read low 1 | S. cerevisiae deletion strains, locus YLR357W, strain rsc2, active compounds read low 0.995 | S. cerevisiae deletion strains, locus YLR370C, strain arc18, active compounds read low 0.999 | S. cerevisiae deletion strains, locus YLR371W, strain rom2, active compounds read low 0.965 | S. cerevisiae deletion strains, locus YLR384C, strain iki3, active compounds read low 1.02 | S. cerevisiae deletion strains, locus YLR418C, strain cdc73, active compounds read low 0.929 | S. cerevisiae deletion strains, locus YML016C, strain PPZ1, active compounds read low 0.98 | S. cerevisiae deletion strains, locus YML120C, strain ndi1, active compounds read low 0.994 | S. cerevisiae deletion strains, locus YML124C, strain tub3, active compounds read low 0.962 | S. cerevisiae deletion strains, locus YMR058W, strain fet3, active compounds read low 0.967 | S. cerevisiae deletion strains, locus YMR078C, strain ctf18, active compounds read low 0.95 | S. cerevisiae deletion strains, locus YMR129W, active compounds read low 1 | S. cerevisiae deletion strains, locus YMR205C, strain PFK2, active compounds read low 0.969 | S. cerevisiae deletion strains, locus YMR223W, strain ubp8, active compounds read low 0.96 | S. cerevisiae deletion strains, locus YMR231W, strain pep5, active compounds read low 1.03 | S. cerevisiae deletion strains, locus YMR263W, strain SAP30, active compounds read low 0.956 | S. cerevisiae deletion strains, locus YMR307W, strain GAS1, active compounds read low 0.946 | S. cerevisiae deletion strains, locus YNL067W, strain RPL9B, active compounds read low 0.926 | S. cerevisiae deletion strains, locus YNL071W, strain lat1, active compounds read low 1.01 | S. cerevisiae deletion strains, locus YNL128W, strain TEP1, active compounds read low 0.962 | S. cerevisiae deletion strains, locus YNL153C, strain GIM3, active compounds read low 0.948 | S. cerevisiae deletion strains, locus YNL209W, strain ssb2, active compounds read low 1 | S. cerevisiae deletion strains, locus YNL233W, strain BNI4, active compounds read low 0.955 | S. cerevisiae deletion strains, locus YNL248C, strain rpa49, active compounds read low 1.04 | S. cerevisiae deletion strains, locus YNL250W, strain rad50, active compounds read low 0.941 | S. cerevisiae deletion strains, locus YNL271C, strain bni1, active compounds read low 0.939 | S. cerevisiae deletion strains, locus YNL298W, strain CLA4, active compounds read low 0.917 | S. cerevisiae deletion strains, locus YNL307C, strain MCK1, active compounds read low 0.959 | S. cerevisiae deletion strains, locus YNL322C, strain KRE1 (second series), active compounds read low 1.01 | S. cerevisiae deletion strains, locus YNL322C, strain KRE1, active compounds read low 0.99 | S. cerevisiae deletion strains, locus YNR049C, strain mso1, active compounds read low 0.999 | S. cerevisiae deletion strains, locus YNR052C, strain pop2, active compounds read low 0.966 | S. cerevisiae deletion strains, locus YOL006C, strain TOP1, active compounds read low 0.908 | S. cerevisiae deletion strains, locus YOL012C, strain htz1 1.09 | S. cerevisiae deletion strains, locus YOL147C, strain pex11, active compounds read low 0.964 | S. cerevisiae deletion strains, locus YOR001W, strain rrp6, active compounds read low 0.994 | S. cerevisiae deletion strains, locus YOR061W, strain CKA2, active compounds read low 0.984 | S. cerevisiae deletion strains, locus YOR069W, strain VPS5, active compounds read low 0.984 | S. cerevisiae deletion strains, locus YOR070C, strain gyp1, active compounds read low 1.01 | S. cerevisiae deletion strains, locus YOR080W, strain dia2, active compounds read low 1.02 | S. cerevisiae deletion strains, locus YOR083W, strain WHI5, active compounds read low 0.931 | S. cerevisiae deletion strains, locus YOR106W, strain vam3, active compounds read low 0.972 | S. cerevisiae deletion strains, locus YOR136W, strain idh2, active compounds read low 0.972 | S. cerevisiae deletion strains, locus YOR144C, strain elg1, active compounds read low 0.966 | S. cerevisiae deletion strains, locus YOR184W, strain ser1, active compounds read low 0.91 | S. cerevisiae deletion strains, locus YOR265W, strain rbl2, active compounds read low 0.994 | S. cerevisiae deletion strains, locus YOR270C, strain vph1, active compounds read low 0.943 | S. cerevisiae deletion strains, locus YOR290C, strain snf2, active compounds read low 0.992 | S. cerevisiae deletion strains, locus YOR316C, strain cot1, active compounds read low 0.968 | S. cerevisiae deletion strains, locus YPL051W, strain arl3, active compounds read low 0.999 | S. cerevisiae deletion strains, locus YPL055C, strain LGE1, active compounds read low 1 | S. cerevisiae deletion strains, locus YPL078C, strain atp4, active compounds read low 0.987 | S. cerevisiae deletion strains, locus YPL106C, strain sse1, active compounds read low 1.02 | S. cerevisiae deletion strains, locus YPL240C, strain hsp82, active compounds read low 1.02 | S. cerevisiae deletion strains, locus YPL241C, strain CIN2, active compounds read low 0.989 | S. cerevisiae deletion strains, locus YPR119W, strain clb2, active compounds read low 0.967 | S. cerevisiae deletion strains, locus YPR141C, strain kar3, active compounds read low 0.933 | S. cerevisiae deletion strains, locus YPR163C, strain tif3, active compounds read low 0.965 | S. cerevisiae deletion strains, locus YPR167C, strain met16, active compounds read low 0.965 | S. cerevisiae strains, strain wild type, active compounds read low 0.978
